Assay in all cases: NCI-60 one-dose screen, 48 h (100 = growth as untreated, 0 = no growth, -100 = all killed)
The test system of one assay is HCT-15 colon. The note with it: 10 µM.
Another assay has as its system HT29 colon. The conditions noted are these: 10 µM.
In a further assay the test system is SNB-75 CNS. The conditions noted are these: 10 µM.
In the next assay the test system is SNB-19 CNS. The conditions noted are these: 10 µM.
The test system of another assay is U251 CNS. The conditions noted are these: 10 µM.
A further assay relates to PC-3 prostate. The conditions noted are these: 10 µM.
Another assay concerns SK-MEL-5 melanoma. The note with it: 10 µM.
The subject of the next assay is UACC-62 melanoma. The conditions noted are these: 10 µM unless noted.
A further assay concerns LOX IMVI melanoma. The note with it: 10 µM.
For a further assay, the system named is SK-MEL-28 melanoma. The conditions noted are these: 10 µM.

Compounds without any hit were thinned out: in the full panel of roughly 83,000, 20% have a hit.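 The endpoint reported here, percent growth, reads 100 for growth as untreated, 0 for no net growth and -100 for all cells dead.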 Unmarked numbers belong to inactive results. The source made the active and inactive calls. The calls were made as follows: active = growth percent below 10; inactive = the rest.

Take `O=C(O)CCCCNC(=O)c1ccccc1`: the growth is 102% in the assay with HCT-15 colon; 101% in the assay on HT29 colon; 103% in the assay with SNB-75 CNS; 108% in the assay on SNB-19 CNS; 98.5% in the assay on U251 CNS; 100% in the assay with PC-3 prostate. Also, the growth is 101% with SK-MEL-5 melanoma, 110% in the assay on UACC-62 melanoma, 91.8% in the assay on LOX IMVI melanoma and 111% with SK-MEL-28 melanoma.

`Cc1ncc(C#N)c(N)n1`: the growth in the assay on HCT-15 colon is 100%; in the assay on HT29 colon it was 112%; in the assay on SNB-75 CNS it was 77.8%; with SNB-19 CNS, 102%; in the assay on U251 CNS it was 100%; in the assay with PC-3 prostate, 90%. The growth in the assay with SK-MEL-5 melanoma was 89.9%; with UACC-62 melanoma it was 99.7%; with LOX IMVI melanoma, 100%; in the assay with SK-MEL-28 melanoma, 102%.

With `C/C(=N\O)C1(O)CCCCC1`, the growth in the assay on HCT-15 colon is 93.6%; in the assay with HT29 colon it was 110%; in the assay on SNB-75 CNS, 91.7%; with SNB-19 CNS, 105%; in the assay on U251 CNS it was 95.1%; in the assay with PC-3 prostate, 129%. The growth was 87.9% in the assay on SK-MEL-5 melanoma, 59.2% in the assay with UACC-62 melanoma, 98.8% with LOX IMVI melanoma and 114% in the assay on SK-MEL-28 melanoma.

In the case of `CC(=O)OCC1CCCO1` (centres undefined), the growth is 100% with HCT-15 colon; 101% with HT29 colon; 96.1% with SNB-75 CNS; 105% in the assay with SNB-19 CNS; 103% in the assay with U251 CNS; 108% with PC-3 prostate. The growth was 101% in the assay on SK-MEL-5 melanoma, 99.8% in the assay on UACC-62 melanoma, 98% in the assay on LOX IMVI melanoma and 108% in the assay on SK-MEL-28 melanoma.

Take `COCCOCCCl`: the growth is 99.3% in the assay on HCT-15 colon; 105% in the assay with HT29 colon; 95.9% with SNB-75 CNS; 103% with SNB-19 CNS; 105% in the assay on U251 CNS; 84.5% with PC-3 prostate. Also, the growth in the assay with SK-MEL-5 melanoma is 92.1%; in the assay with UACC-62 melanoma, 104%; in the assay with LOX IMVI melanoma, 98.5%; with SK-MEL-28 melanoma, 114%.

Turning to `COC(=O)Nc1nc2ccc(C(=O)c3cccs3)cc2[nH]1`, the growth is 10.8% in the assay on HCT-15 colon; 2.02% (active) in the assay on HT29 colon; 32.8% with SNB-75 CNS; 29.9% with SNB-19 CNS; 16.6% in the assay with U251 CNS; 22.7% in the assay with PC-3 prostate. Besides, the growth was -21.1% (active) with SK-MEL-5 melanoma, 34.2% with UACC-62 melanoma, 28.4% in the assay on LOX IMVI melanoma and 56.3% in the assay on SK-MEL-28 melanoma.

As for `CC12CC3CC1C(C(=O)O2)C3C(=O)O` (centres undefined), the growth with HCT-15 colon is 104%; in the assay on HT29 colon it was 98.9%; in the assay with SNB-75 CNS it was 102%; in the assay with SNB-19 CNS it was 98.6%; in the assay on U251 CNS, 103%; in the assay on PC-3 prostate, 101%. For the same molecule, the growth with SK-MEL-5 melanoma is 104%; in the assay with UACC-62 melanoma it was 98.3%; in the assay with LOX IMVI melanoma it was 99.7%; in the assay with SK-MEL-28 melanoma, 106%.

For `CC(C)=NNC(N)=S`, the growth in the assay on HCT-15 colon is 73.5%; with HT29 colon, 40.5%; in the assay on SNB-75 CNS, 93.5%; in the assay on SNB-19 CNS, 94.4%; in the assay with U251 CNS, 88.2%; with PC-3 prostate, 77.9%. For the same molecule, the growth in the assay with SK-MEL-5 melanoma is 90.2%; in the assay on UACC-62 melanoma, 91%; in the assay on LOX IMVI melanoma, 69.7%; with SK-MEL-28 melanoma, 94.1%.

As for `COC(=O)/C=C1\Sc2cc(F)ccc2NC1=O`, the growth in the assay on HCT-15 colon is 106%; with HT29 colon, 97.8%; in the assay with SNB-75 CNS, 86.6%; in the assay on SNB-19 CNS, 95%; with U251 CNS, 93.2%; in the assay with PC-3 prostate, 92.2%. Moreover, the growth with SK-MEL-5 melanoma is 104%; with UACC-62 melanoma it was 88.8%; in the assay with LOX IMVI melanoma it was 93.4%; in the assay on SK-MEL-28 melanoma, 129%.

Take `CCO/C=C1\SC(=S)N(c2cccc(C)c2)C1=O`: the growth was 101% with HCT-15 colon; 102% in the assay with HT29 colon; 80.6% in the assay with SNB-75 CNS; 111% in the assay on SNB-19 CNS; 98.6% in the assay with U251 CNS; 92.5% in the assay on PC-3 prostate. The growth was 102% in the assay on SK-MEL-5 melanoma, 105% in the assay on UACC-62 melanoma, 104% with LOX IMVI melanoma and 104% in the assay with SK-MEL-28 melanoma.

On to `CCc1nc(N)nc(N)c1-c1ccc(Cl)cc1`, for which the growth is 34.1% with HCT-15 colon; 47.5% with HT29 colon; 77% in the assay on SNB-75 CNS; 88.4% in the assay on SNB-19 CNS; 46.3% in the assay with U251 CNS; 60.5% in the assay with PC-3 prostate. In addition, the values for the growth in the assay with SK-MEL-5 melanoma, with LOX IMVI melanoma and with SK-MEL-28 melanoma were 24.3%, 31.2% and 94.1%, respectively.

For `COCCOC(=O)c1ccc(C(C)C)cc1`, the growth with HCT-15 colon is 99.5%; with HT29 colon, 91.9%; with SNB-75 CNS, 86.9%; in the assay with SNB-19 CNS, 106%; in the assay with U251 CNS, 98.8%; in the assay with PC-3 prostate, 82.9%. In addition, the growth in the assay on SK-MEL-5 melanoma is 103%; in the assay on UACC-62 melanoma it was 99.4%; in the assay with LOX IMVI melanoma, 95.7%; in the assay with SK-MEL-28 melanoma, 110%.

On to `Cc1ccc(C(O)C2CC2)cc1` (centres undefined), for which the growth was 97.7% with HCT-15 colon; 104% in the assay on HT29 colon; 88.9% in the assay with SNB-75 CNS; 96.7% in the assay on SNB-19 CNS; 100% with U251 CNS; 94.5% with PC-3 prostate. Further, the growth with SK-MEL-5 melanoma was 103%; in the assay on UACC-62 melanoma it was 98.8%; in the assay with LOX IMVI melanoma it was 100%; with SK-MEL-28 melanoma, 106%.

On to `CC(=O)c1ccc(C(C)(C)C)cc1`, for which the growth with HCT-15 colon is 101%; in the assay with HT29 colon, 96.7%; with SNB-75 CNS, 97.7%; in the assay on SNB-19 CNS it was 95.6%; in the assay with U251 CNS it was 99.6%; in the assay on PC-3 prostate, 91.2%. The growth with SK-MEL-5 melanoma was 101%; in the assay on UACC-62 melanoma, 91.1%; in the assay with LOX IMVI melanoma, 98.5%; with SK-MEL-28 melanoma, 120%.

Take `CCCCC/C=N/Nc1nc(C)cc(=O)[nH]1`: the growth is 116% in the assay on HCT-15 colon; 105% in the assay on HT29 colon; 99.2% in the assay with SNB-75 CNS; 108% in the assay on SNB-19 CNS; 96.6% with U251 CNS; 88.7% with PC-3 prostate. Moreover, the growth in the assay on SK-MEL-5 melanoma is 104%; in the assay on UACC-62 melanoma it was 102%; with LOX IMVI melanoma it was 94.3%; with SK-MEL-28 melanoma it was 102%.
